JMJD2A Tudor inh – blocks the human JMJD2A Tudor domain; Potency, µM (highest dose often 114 µM), for the others: at the highest dose activity change, negative = inhibition, hits mostly inhibitors; AlphaScreen JMJD2A-Tudor / H3K4me3 peptide binding; hit rate 4.4% among 390,000; O75164; AID 504339; also: % is scaled to controls: 0 for no effect and ±100 for the full control effect; nearly all actives have a fitted effect of over 50% in size
BAZ2B block – blocks human BAZ2B. AlphaScreen BAZ2B-H3K14Ac peptide displacement. Potency, µM (doses to about 114 µM), without a hit: at the top dose activity change, negative = inhibition, most hits filed as inhibitors. hit rate 4.4% among 360,000. AID 504333; also: % is scaled to controls: 0 for no effect and ±100 for the full control effect; nearly all actives have a fitted effect of over 60% in size
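BAZ2B 50 nM plus b-H3(5-23)K14Ac 50 nM, PBS pH 7.4/0.01% Tween-20, 30 min RT; compound added (max 110 uM), 30 min RT; streptavidin donor/Ni-chelate acceptor beads 10 ug/mL final, 20 min dark; AlphaScreen read.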
Sfp PPTase inh – inhibitors of Bacillus subtilis Sfp phosphopantetheinyl transferase | Q9F4F7 | Biochemical Sfp PPTase activity, qHTS | Potency, µM, without a hit: largest response in the series, negative = inhibition, hits mostly inhibitors | hit rate 3.5% among 310,000 | AID 1490;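 also: the enzyme is Sfp with the accession as filed and its product quenches rhodamine fluorescence; 0% = enzyme reaction without inhibitor and -100% = no enzyme wells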
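Fluorescence-quenching assay with 15 nM Sfp, 5 uM rhodamine-CoA and 12.5 uM BHQ-2-labelled ybbR peptide in pH 7.6 Hepes/MgCl2 buffer. Enzyme was pre-incubated with compound for 15 min at room temperature. Rate was taken from the 30-min fluorescence change (525/598 nm).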
PLK1 PBD block – inhibitors of human PLK1 polo-box domain binding | Plk1 PBD binding of FITC phosphopeptide, fluorescence polarization | AID 720504 | P53350 | hit rate 2.8% among 360,000 | Potency, µM, without a hit: max response, negative = inhibition, usual class: inhibitors; also: series mostly up to about 57 µM; % is scaled to controls: 0 for no effect and ±100 for the full control effect; nearly all actives have a fitted effect of over 65% in size
HP1b binding inh – HP1-beta chromodomain-methylated histone interaction inhibition; P83916; Potency, µM (series often up to 114 µM), inactives show top-dose activity change, negative = inhibition, hits mostly inhibitors; AlphaScreen HP1-beta / biotin-H3K9me3 peptide binding; hit rate 0.56% among 390,000; also: nearly all actives have a fitted effect of over 70% in size
Target sequence (P83916 whole entry, looked up): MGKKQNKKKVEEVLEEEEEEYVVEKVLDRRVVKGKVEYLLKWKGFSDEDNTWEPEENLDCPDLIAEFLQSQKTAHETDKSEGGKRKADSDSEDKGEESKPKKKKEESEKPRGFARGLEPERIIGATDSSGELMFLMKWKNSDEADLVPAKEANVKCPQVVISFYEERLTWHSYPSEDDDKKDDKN
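Compound inhibition of the preformed complex between 50 nM HP1-beta and 50 nM biotinylated H3K9me3 peptide was read by AlphaScreen. Buffer was PBS pH 7.4 with 0.01% Tween-20. Incubations ran 30 min at room temperature, with 10 ug/mL donor/acceptor beads.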
G9a inh – inhibitors of human histone lysine methyltransferase G9a; G9a H3K9 monomethylation, AlphaScreen, 2 h; Potency, µM (series often up to 102 µM), for the others: at the top dose activity, negative = inhibition, actives largely listed as inhibitors; hit rate 8.8% among 350,000; Q96KQ7; also: % is scaled to controls: 0 for no effect and ±100 for the full control effect; nearly all actives have a fitted effect of over 75% in size
Target sequence (Q96KQ7 913-1193 limits assumed): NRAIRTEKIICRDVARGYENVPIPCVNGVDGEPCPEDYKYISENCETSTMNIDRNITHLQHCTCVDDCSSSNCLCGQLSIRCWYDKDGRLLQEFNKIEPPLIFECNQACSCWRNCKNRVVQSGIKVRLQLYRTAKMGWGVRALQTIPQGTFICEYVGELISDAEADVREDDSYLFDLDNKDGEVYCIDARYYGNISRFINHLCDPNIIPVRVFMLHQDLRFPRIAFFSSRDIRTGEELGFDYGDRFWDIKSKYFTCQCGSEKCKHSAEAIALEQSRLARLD
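Readings reflect AlphaScreen signal from monomethyl-H3K9 antibody detection. HMT at 20 nM; substrate b-H3K9 500 nM; cofactor SAM 20 uM; 2 h RT reaction; compounds tested as titrations in qHTS with 15 min preincubation.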
The depositor's hits bear a star; ? = inconclusive; · = no result given; [ ] = another dose, or the depositor's remark. The list is not random: actives were taken first. Their share in the collection is about 12%. Calls follow the shape of the dose curve; as a rule, active = well fitted curve in the direction sought with a large enough effect; inconclusive = small, poorly fitted or top-dose-only effect, or another doubt; inactive = no such curve, though single readings can be large; an effect the other way counts as inactive or inconclusive. Potency is read from the fitted curve at half-maximal effect.

SMILES	JMJD2A Tudor inh	BAZ2B block	Sfp PPTase inh	PLK1 PBD block	HP1b binding inh	G9a inh
O=C(CSc1ccc([N+](=O)[O-])cn1)Nc1ccc2[nH]c(=O)[nH]c2c1	-10%	3%	-11%	-25%	3%	32µM*
COc1ccc(-c2sc3ccc(N4CCOCC4)cc3c2C#Cc2ccsc2)cc1	19%	·	·	-8%	161%	·
O=C(Cn1nc(Cl)nc1Cl)c1ccc2c(c1)OCCO2	-16%	-1%	6%	12µM*	45%	?
COc1ccc(N(C)S(=O)(=O)c2cccc(C(=O)NC3=NCCS3)c2)cc1	-14%	13%	6%	-10%	17%	71µM*
CCn1c(O)c(C=NCc2ccccc2)sc1=S	?	?	-14%	-1%	6%	·
O=C(/C=C/c1ccccc1Cl)c1ccccc(=O)c1O	?	56µM*	45µM*	27µM*	?	32µM*
COc1ccccc1-n1c(CCn2nc(C)c(Br)c2C)n[nH]c1=S	7.1µM*	-4%	?	-6%	4%	1.1µM*
Cc1cc(C)n(-c2cc(Cl)ccc2[N+](=O)[O-])n1	-13%	9%	12%	27µM*	-5%	6%
O=S1(=O)N=C(OCc2ccccc2)c2ccccc21	-19%	·	·	·	·	·
O=C(CNc1ccccc1)NNC1=NCCC1	-4%	?	?	?	24%	10µM*
COc1ccc(CCN(CC(=O)NCc2ccc(F)cc2)C(=O)c2snc(C(N)=O)c2N)cc1OC	-14%	1%	15%	-5%	-14%	-7%[59 µM]
O=C(NNS(=O)(=O)c1ccccc1F)c1cc(-c2ccccc2)n[nH]1	-13%	-38%	11%	-15%	11%	7%
COC(=O)c1ccc2c(c1)N(C)S(=O)(=O)c1cnc(SCC(=O)C(C)(C)C)nc1-2	-18%	-15%	12%	-1%	24%	5µM*
CCN1CCCC(OC(=O)c2cc(-c3ccc(C)cc3)nc3ccccc23)C1 (centres undefined)	18µM*	·	4%	-14%	13%	?
CC(=O)c1cccc(NC(=O)C(C)OC(=O)c2ccc(S(C)(=O)=O)c([N+](=O)[O-])c2)c1 (centres undefined)	-13%	·	·	·	32%	·
COc1ccc(C(=O)c2ccc([N+](=O)[O-])cc2)cc1S(=O)(=O)N1CCC(C(=O)O)CC1	-20%	0%	13%	-11%	11%	?
Cc1ccc(C)c(NC(=O)C2C3C=CC(O3)C2C(=O)O)c1 (centres undefined)	-22%	-12%	-4%	4%	35%	45µM*
O=C(OCn1ncc(Br)c(Br)c1=O)c1ccccc1Cl	-9%	-9%	-16%	19µM*	64%	0%[12.7 µM]
NC(=O)CC[C@@H]1NC(=O)[C@H](CO)NC(=O)c2cc([N+](=O)[O-])cc(I)c2NCCC[C@@H](C(N)=O)NC(=O)[C@H](Cc2ccc(O)cc2)NC1=O	-36%	?	5%	-9%	13%	50µM*
CCn1nc(NC(=O)c2ccncc2)c2cc3cc(C)ccc3nc21	-16%[11.4 µM]	9%	0%	3.8µM*	0%	8%[59 µM]
O=C(Nc1cc(C(F)(F)F)ccc1N1CCOCC1)C1Cc2ccccc2CN1C(=O)c1ccco1 (centres undefined)	-9%	-10%	28µM*	-7%	16%	?
CO[C@@H]1COC(=O)[C@H]2CCCN2C(=O)[C@@H](C)COC(=O)[C@H](COCc2ccccc2)NC(=O)C/C=C\[C@H]1C	·	·	7%	·	·	·
COC(=O)c1ccc([C@H]2Nc3ccc(S(=O)(=O)Nc4ccc(C)cc4)cc3[C@H]3C=CC[C@H]32)cc1	?	?	·	·	-11%	3.5µM*
Cc1c(CC(=O)NCCCCCC(=O)O)c(=O)oc2cc3c(cc12)CCC(C)(C)O3	-6%	2%	4%	3%	49%	13%
Cn1c(C(=O)NCCN2CCCCCC2)cc2c(=O)n(C)c3ccccc3c21	-31%	?	-25%	-21%	42%	35µM*
CC(=O)N(Cc1cc(=O)[nH]c2ccccc12)c1ccccc1C	?	-1%	-16%	-9%	-3%	25µM*
CCOC(=O)C1=C(CN2CCN(C)CC2)NC(=O)NC1c1ccc(F)cc1 (centres undefined)	10%	6%	·	·	22%	4%[59 µM]

Screens (PubChem)
